# Source: ChEMBL document CHEMBL1961873, “Compounds: GSK PKIS; Assays: Nanosyn kinase panel” (2012)
# Experiments:
# [1] = molecular target: T1, Ephrin type-B receptor 2 (Homo sapiens) (UniProt P29323); conditions: at 1 µM
# T1 sequence (whole entry): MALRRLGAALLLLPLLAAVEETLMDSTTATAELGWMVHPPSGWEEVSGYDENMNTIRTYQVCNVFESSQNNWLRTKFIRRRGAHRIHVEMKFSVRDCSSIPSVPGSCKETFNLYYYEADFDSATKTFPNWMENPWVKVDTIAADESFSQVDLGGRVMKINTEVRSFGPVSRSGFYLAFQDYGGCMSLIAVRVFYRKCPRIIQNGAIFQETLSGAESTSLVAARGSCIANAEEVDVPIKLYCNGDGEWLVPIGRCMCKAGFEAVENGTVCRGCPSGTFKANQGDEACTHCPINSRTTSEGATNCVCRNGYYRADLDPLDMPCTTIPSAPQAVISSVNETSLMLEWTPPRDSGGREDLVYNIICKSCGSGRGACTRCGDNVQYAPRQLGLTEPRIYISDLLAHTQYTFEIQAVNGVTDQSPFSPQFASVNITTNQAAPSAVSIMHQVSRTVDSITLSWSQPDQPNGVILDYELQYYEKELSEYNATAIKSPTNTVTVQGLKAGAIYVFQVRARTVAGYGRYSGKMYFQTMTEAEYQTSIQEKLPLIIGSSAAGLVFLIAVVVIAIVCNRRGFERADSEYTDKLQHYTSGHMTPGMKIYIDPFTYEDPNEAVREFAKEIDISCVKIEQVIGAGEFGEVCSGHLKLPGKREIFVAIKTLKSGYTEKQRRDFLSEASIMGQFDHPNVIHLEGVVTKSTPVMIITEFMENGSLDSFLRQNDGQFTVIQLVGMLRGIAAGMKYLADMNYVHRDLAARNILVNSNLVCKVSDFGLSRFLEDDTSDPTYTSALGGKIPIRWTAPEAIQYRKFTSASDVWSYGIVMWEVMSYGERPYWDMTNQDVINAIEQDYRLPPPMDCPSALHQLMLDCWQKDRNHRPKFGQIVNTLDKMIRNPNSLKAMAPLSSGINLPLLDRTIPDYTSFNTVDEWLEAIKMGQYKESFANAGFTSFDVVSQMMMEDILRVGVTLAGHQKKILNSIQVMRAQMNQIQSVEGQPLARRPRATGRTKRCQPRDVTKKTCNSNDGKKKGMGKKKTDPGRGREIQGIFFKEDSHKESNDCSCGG
# [2] = molecular target: T2, Ephrin type-B receptor 3 (Homo sapiens) (UniProt P54753); conditions: at 0.1 µM
# T2 sequence (whole entry): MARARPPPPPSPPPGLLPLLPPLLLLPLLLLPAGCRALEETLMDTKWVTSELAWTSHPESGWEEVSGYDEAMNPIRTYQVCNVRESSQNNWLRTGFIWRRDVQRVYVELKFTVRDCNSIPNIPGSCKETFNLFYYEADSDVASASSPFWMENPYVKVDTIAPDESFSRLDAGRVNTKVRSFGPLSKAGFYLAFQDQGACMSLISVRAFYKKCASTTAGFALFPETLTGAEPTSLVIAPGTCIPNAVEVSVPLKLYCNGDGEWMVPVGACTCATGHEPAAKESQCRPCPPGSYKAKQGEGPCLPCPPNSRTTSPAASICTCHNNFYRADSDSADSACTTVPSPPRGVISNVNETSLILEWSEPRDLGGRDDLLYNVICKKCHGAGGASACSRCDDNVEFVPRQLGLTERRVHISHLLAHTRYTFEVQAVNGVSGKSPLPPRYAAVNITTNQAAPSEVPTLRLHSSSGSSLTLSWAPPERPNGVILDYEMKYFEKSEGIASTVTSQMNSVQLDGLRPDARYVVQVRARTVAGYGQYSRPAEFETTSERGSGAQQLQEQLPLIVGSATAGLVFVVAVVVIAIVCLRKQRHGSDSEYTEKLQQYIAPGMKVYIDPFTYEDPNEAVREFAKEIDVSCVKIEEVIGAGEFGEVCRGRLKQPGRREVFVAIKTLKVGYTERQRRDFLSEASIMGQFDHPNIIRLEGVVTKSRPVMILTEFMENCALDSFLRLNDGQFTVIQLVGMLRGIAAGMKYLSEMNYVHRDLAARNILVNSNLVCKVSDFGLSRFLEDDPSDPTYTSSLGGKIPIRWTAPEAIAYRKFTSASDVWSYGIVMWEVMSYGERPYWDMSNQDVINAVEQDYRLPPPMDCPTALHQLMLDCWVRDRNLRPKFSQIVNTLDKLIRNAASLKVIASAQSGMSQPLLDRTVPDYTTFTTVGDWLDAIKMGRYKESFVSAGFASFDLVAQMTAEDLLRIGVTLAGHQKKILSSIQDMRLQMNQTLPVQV
# [3] = molecular target: T2, Ephrin type-B receptor 3 (Homo sapiens); conditions: at 1 µM
# [4] = molecular target: T3, Ephrin type-B receptor 4 (Homo sapiens) (UniProt P54760); conditions: at 0.1 µM
# T3 sequence (whole entry): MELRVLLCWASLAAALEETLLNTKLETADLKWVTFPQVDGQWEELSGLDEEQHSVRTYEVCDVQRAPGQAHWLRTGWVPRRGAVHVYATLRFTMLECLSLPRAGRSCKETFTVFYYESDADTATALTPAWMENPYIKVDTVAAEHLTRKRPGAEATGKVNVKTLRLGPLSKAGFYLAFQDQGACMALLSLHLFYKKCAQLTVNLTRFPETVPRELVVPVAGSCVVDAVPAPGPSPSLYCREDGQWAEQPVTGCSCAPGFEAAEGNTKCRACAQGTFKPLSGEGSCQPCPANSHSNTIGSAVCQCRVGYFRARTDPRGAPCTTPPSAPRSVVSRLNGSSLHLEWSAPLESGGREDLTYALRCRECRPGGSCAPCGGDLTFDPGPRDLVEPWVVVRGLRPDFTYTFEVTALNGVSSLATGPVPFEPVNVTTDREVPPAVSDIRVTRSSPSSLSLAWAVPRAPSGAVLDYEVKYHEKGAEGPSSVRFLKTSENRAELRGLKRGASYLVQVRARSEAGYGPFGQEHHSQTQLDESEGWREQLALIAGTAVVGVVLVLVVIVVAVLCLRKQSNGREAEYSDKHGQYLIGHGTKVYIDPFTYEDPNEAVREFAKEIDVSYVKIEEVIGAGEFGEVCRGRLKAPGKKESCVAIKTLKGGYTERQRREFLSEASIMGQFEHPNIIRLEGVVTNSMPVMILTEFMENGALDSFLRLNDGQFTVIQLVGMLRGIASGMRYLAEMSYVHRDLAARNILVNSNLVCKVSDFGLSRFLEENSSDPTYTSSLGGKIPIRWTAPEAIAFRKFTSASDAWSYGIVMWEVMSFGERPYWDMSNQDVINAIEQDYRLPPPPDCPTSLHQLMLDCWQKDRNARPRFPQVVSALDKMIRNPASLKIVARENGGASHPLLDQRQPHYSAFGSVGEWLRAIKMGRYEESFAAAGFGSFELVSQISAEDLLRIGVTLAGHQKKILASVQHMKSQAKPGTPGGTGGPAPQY
# [5] = molecular target: T3, Ephrin type-B receptor 4 (Homo sapiens); conditions: at 1 µM
# [6] = molecular target: Receptor tyrosine-protein kinase erbB-2 (Homo sapiens) (UniProt P04626); conditions: at 0.1 µM
# Chain of Receptor tyrosine-protein kinase erbB-2 (Homo sapiens) (P04626 whole entry): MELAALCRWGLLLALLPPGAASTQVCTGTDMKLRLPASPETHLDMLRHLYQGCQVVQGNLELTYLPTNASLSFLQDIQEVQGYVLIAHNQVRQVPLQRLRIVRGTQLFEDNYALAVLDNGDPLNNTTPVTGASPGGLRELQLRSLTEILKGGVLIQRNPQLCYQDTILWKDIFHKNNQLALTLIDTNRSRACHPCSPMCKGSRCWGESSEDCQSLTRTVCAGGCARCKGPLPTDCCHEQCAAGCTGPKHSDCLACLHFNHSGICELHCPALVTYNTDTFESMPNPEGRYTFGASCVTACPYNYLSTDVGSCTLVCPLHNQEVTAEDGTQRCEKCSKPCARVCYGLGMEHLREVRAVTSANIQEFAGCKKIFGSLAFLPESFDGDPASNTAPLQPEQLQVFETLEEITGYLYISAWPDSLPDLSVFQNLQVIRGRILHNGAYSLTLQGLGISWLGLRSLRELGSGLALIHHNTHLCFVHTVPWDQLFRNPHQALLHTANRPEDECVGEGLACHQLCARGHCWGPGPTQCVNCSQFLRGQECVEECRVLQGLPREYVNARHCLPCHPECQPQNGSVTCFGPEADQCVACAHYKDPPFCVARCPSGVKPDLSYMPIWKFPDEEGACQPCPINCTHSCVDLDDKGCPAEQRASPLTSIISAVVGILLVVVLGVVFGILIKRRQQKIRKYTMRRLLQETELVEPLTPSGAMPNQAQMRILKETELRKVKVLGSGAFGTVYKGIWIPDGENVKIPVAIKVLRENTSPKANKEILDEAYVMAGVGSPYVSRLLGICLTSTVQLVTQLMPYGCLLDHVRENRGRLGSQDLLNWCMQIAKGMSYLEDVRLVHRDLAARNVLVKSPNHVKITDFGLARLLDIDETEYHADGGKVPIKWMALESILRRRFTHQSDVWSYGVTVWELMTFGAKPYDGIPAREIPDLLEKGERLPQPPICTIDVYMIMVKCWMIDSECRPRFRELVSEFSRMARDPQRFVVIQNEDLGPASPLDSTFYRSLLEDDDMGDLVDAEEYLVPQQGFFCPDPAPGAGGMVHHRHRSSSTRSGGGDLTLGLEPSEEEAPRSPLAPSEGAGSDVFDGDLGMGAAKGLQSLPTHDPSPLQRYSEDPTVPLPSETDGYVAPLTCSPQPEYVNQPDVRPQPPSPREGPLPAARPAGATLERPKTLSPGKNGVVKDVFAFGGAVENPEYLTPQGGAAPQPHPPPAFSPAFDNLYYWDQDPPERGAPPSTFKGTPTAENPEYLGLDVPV
# [7] = molecular target: Receptor tyrosine-protein kinase erbB-2 (Homo sapiens) (UniProt P04626); conditions: at 1 µM
# [8] = molecular target: Receptor tyrosine-protein kinase erbB-4 (Homo sapiens) (UniProt Q15303); conditions: at 0.1 µM
# Chain of Receptor tyrosine-protein kinase erbB-4 (Homo sapiens) (Q15303 whole entry): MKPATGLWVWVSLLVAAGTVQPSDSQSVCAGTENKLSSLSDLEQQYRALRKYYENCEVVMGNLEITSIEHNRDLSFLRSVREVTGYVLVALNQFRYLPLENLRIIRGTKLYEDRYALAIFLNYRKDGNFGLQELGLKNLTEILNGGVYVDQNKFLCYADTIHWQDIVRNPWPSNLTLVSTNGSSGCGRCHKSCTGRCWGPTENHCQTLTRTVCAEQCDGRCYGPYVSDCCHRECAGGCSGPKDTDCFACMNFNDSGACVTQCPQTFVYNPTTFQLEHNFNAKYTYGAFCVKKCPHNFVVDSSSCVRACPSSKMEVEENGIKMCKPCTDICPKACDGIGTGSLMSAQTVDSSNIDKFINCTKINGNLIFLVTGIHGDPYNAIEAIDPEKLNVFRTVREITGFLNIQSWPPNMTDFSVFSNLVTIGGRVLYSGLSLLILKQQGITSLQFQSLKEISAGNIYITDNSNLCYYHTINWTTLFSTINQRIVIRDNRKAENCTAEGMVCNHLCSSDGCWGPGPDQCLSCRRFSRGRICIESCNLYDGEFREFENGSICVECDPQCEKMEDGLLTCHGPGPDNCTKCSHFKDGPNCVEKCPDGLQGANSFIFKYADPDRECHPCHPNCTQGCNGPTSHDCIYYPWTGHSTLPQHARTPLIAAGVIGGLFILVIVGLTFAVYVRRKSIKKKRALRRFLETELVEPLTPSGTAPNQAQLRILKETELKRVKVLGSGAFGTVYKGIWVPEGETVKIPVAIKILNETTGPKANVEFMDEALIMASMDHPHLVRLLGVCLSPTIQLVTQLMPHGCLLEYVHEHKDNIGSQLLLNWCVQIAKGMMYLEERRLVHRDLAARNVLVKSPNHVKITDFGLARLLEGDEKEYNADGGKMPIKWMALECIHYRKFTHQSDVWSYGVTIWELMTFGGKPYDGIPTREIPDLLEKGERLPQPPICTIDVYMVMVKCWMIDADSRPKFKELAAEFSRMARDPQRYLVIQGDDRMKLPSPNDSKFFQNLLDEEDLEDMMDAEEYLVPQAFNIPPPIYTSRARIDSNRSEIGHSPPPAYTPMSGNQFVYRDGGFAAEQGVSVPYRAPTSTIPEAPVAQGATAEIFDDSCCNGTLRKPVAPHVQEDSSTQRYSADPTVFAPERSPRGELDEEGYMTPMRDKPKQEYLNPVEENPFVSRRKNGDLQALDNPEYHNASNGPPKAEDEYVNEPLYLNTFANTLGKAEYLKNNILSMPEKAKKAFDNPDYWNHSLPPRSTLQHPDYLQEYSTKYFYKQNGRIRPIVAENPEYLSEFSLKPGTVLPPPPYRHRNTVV
# [9] = molecular target: Receptor tyrosine-protein kinase erbB-4 (Homo sapiens) (UniProt Q15303); conditions: at 1 µM
# [10] = molecular target: Tyrosine-protein kinase Fer (Homo sapiens) (UniProt P16591); conditions: at 0.1 µM;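 further: reported figures are averaged percent inhibition of FER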
# Chain of Tyrosine-protein kinase Fer (Homo sapiens) (P16591 whole entry, looked up): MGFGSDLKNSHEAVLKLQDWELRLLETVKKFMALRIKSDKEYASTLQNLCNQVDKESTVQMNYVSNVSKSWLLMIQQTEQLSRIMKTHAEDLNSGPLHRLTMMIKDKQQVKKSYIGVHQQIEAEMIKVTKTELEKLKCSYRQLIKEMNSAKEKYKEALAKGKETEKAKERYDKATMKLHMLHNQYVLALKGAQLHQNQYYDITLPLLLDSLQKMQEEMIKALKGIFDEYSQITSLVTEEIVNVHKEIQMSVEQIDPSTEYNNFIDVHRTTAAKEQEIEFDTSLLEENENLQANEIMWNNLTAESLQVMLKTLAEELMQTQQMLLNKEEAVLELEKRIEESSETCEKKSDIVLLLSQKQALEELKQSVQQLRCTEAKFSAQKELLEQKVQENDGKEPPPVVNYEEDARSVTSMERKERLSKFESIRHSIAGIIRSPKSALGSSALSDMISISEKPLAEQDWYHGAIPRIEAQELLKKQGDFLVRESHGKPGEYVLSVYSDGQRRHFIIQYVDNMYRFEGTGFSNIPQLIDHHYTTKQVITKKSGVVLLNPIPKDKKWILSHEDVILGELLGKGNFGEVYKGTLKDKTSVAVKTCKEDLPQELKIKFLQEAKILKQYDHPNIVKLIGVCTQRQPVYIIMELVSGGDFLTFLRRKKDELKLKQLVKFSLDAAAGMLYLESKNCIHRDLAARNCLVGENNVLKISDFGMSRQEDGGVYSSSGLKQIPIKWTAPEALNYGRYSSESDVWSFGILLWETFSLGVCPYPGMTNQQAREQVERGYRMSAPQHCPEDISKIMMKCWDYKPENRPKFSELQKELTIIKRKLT
Structure (SMILES),inhibition [1] [%],inhibition [2] [%],inhibition [3] [%],inhibition [4] [%],inhibition [5] [%],inhibition [6] [%],inhibition [7] [%],inhibition [8] [%],inhibition [9] [%],inhibition [10] [%]
CCCN1CCC=C(c2ccc(Nc3nc(Nc4ccccc4C(N)=O)c4cc[nH]c4n3)c(C)c2)C1,8.88,1.76,2.4,2.74,3.5,2.98,3.15,7.5,27.7,12.8
CC1=C(C(=O)Nc2ccc3[nH]ncc3c2)C(c2ccc(F)cc2)NC(=O)N1 (centres undefined),5.02,3.4,1.2,-1.65,0.92,-0.29,-0.74,4.16,5.19,0.09
CCn1c(-c2nonc2N)nc2c(C#CC(C)(C)O)nc(OC[C@@H](N)c3ccccc3)cc21,12.1,0.34,-0.22,-2.4,1.73,-1.67,-0.37,-4.79,-4.06,–
COc1ccc(-c2nn3ncccc3c2-c2ccnc(Nc3ccc(Cl)c(C(F)(F)F)c3)n2)cc1,10,3.56,4.88,3.3,-0.34,3.66,7.66,16,51.5,1.3
CCn1c(-c2nonc2N)nc2c(C#CC(C)(C)O)nc(CN3CCCC3)cc21,-4.07,2.42,-2.06,1.15,0.96,-1.45,-6.25,3.95,-0.29,-1.64
Nc1ncnc2occ(-c3ccc(NC(=O)Nc4cccc(C(F)(F)F)c4)cc3)c12,78.2,19.6,68.2,31.2,84.4,-0.01,3.75,8.79,15.2,2.94
O=C(Nc1n[nH]c2nc(-c3ccco3)c(Br)cc12)C1CC1,5.48,4.64,3.95,2.69,3.48,1.49,-3.9,10.1,15.8,1.93
NC(=O)c1cccc(Nc2nccc(Nc3cccc4[nH]ncc34)n2)c1,77.8,-3.41,4.33,22.2,72.1,-4.62,2.08,-6.41,-1.88,3.13
O=C1Nc2ccc(C(=O)c3ccco3)cc2C1=Cc1cc(Cl)c(O)c(Cl)c1,15,4.56,5.53,3.11,2.52,0.77,4.54,12.2,15.8,2.31
COc1cc(C)c(NC(=O)CN(C)C)cc1Nc1nc(Nc2cccc(F)c2C(N)=O)c2cc[nH]c2n1,8.75,4.52,0.2,2.62,1.31,0.48,-0.4,10.4,32.1,81.8
Cc1ccc(NC(=O)c2ccnc(N3CCCC3)c2)cc1-c1ccc(C(=O)NCC2CC2)cc1,6.65,1.72,-1.41,-3.04,-2.95,2.34,-3.44,6.37,5.79,0.77
CCn1c(-c2nonc2N)nc2c(N3CCCC3)nccc21,-2.7,-2.28,-3.63,-1.4,-1.17,-5.46,-0.23,-3.28,-2.19,2.26
CCn1c(-c2nonc2N)nc2cncc(C(=O)N3CC[C@H](N)C3)c21,6.1,6.62,4.88,6.15,2.54,4.24,7.27,13.3,17.8,1.22
Cc1ccc(C(=O)NC2CCCCC2)cc1-c1ccc(C(=O)NCC2CC2)cc1,7.74,5.37,1.76,1.61,0.58,-0.05,-2.24,13.3,17.9,5.55
COc1cc2ncn(-c3cc(OCc4ccccc4C(F)(F)F)c(C(N)=O)s3)c2cc1OC,17.3,1.32,0.77,0.05,1.61,3.56,4.42,3.59,11.8,3.4
Cc1nn(C)c2cc(N(C)c3ccnc(Nc4cccc(S(N)(=O)=O)c4)n3)ccc12,37.8,5.14,4.43,7.86,39.6,3.03,10.1,11,29.3,4.27
CCn1c(-c2nonc2N)nc2cnc(Oc3cccc(NC(=O)c4ccc(OCCN5CCOCC5)cc4)c3)cc21,6.97,6.88,5.06,3.21,3.05,4.69,2,5.15,10.4,3.9
